Data published in PubChem BioAssay (NCI).
The panel holds about 79,000 compounds, 15% with a hit somewhere; the sample as a whole holds those more often. Calls of active or inactive are those of the source. Rule as the data show it: active = growth inhibition above about 70%; inactive = the rest.

What was measured:
[1] = NCI Yeast Anticancer Drug Screen. Data for the rad50 strain (AID 155);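 also: 0% = growth of vehicle-only cultures of the same strain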; conditions: S. cerevisiae rad50 strain growth inhibition, hits give high values
Method in brief: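 Readout: growth inhibition relative to vehicle-treated cultures. Compound exposure was carried out in a genetically defined yeast strain deficient in DNA damage repair.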

[2] = NCI Yeast Anticancer Drug Screen. Data for the mec2-1 strain (AID 157); conditions: S. cerevisiae mec2-1 strain, hits give high values
Method in brief: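 Yeast mec2-1 mutant treated with compound. Readout: growth inhibition vs vehicle controls.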

[3] = NCI Yeast Anticancer Drug Screen. Data for the sgs1 mgt1 strain (AID 161);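 also: 0% = growth of cultures given vehicle only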; conditions: S. cerevisiae sgs1 mgt1 strain, hits give high values
Method in brief: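 Read-out: growth inhibition vs vehicle controls. Cells: mutant yeast strain deficient in DNA damage repair.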

[4] = NCI Yeast Anticancer Drug Screen. Data for the cln2 rad14 strain (AID 165);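 also: 0% = growth equal to vehicle treated cultures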; conditions: S. cerevisiae cln2 rad14 strain, hits give high values
Method in brief: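 cln2 rad14 yeast strain; compound exposure; growth inhibition read vs vehicle controls.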

[5] = NCI Yeast Anticancer Drug Screen. Data for the bub3 strain (AID 167); conditions: S. cerevisiae bub3 mutant strain, hits give high values
Method in brief: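 Readout: yeast growth inhibition, expressed relative to vehicle-only wells. The test organism is a mutant strain from a panel with lesions in DNA repair or checkpoint genes.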

[6] = NCI Yeast Anticancer Drug Screen. Data for the mlh1 rad18 strain (AID 175); conditions: S. cerevisiae mlh1 rad18 strain growth inhibition, hits give high values
Method in brief: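 Yeast w/ defined DNA-repair lesions; compound exposure; growth vs vehicle controls → % inhibition.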

[7] = at 5.0 µM (retest, dose inferred, filed as 0.5)
[8] = at 50.0 µM (retest, dose inferred, filed as 5.0)

Measured: growth inhibition

CC/C(=C(\CC)c1ccc(O)c(CN(C)C)c1)c1ccc(OC)cc1
inactive: [1]; [7] 9% | [2]; [7] 9% | [3]; [7] 12% | [4]; [7] 0% | [5]; [7] -28% | [6]; [7] 3%
active: [1]; [8] 87% | [1]; at 50.0 µM 98.5% | [2]; [8] 84% | [2]; at 50.0 µM 86.3% | [3]; [8] 99% | [3]; at 50.0 µM 99.6% | [4]; [8] 98% | [4]; at 50.0 µM 97.8% | [5]; [8] 95% | [5]; at 50.0 µM 94.8% | [6]; [8] 98% | [6]; at 50.0 µM 98.6%

CCCCCCCCCCCCCCOC(=O)C(N)Cc1ccc(O)cc1 (stereo not given)
active: [1]; [8] 97% | [1]; at 50.0 µM 98.6% | [2]; [8] 98% | [2]; at 50.0 µM 99.2% | [3]; [8] 98% | [3]; at 50.0 µM 97.9% | [4]; [8] 94% | [4]; at 50.0 µM 95.1% | [5]; [8] 98% | [5]; at 50.0 µM 98.5% | [6]; [8] 97% | [6]; at 50.0 µM 98.8%
inactive: [1]; [7] 7% | [2]; [7] 1% | [3]; [7] 4% | [4]; [7] 1% | [5]; [7] 3% | [6]; [7] 7%

CC(=O)O[C@H]1CC[C@H]2[C@@H]3CCc4cc(O)c(I)cc4[C@H]3CC[C@]12C
active: [1]; [8] 84% | [3]; [8] 93% | [3]; at 50.0 µM 72.4% | [4]; [8] 75% | [5]; [8] 82% | [6]; [8] 80%
inactive: [1]; [7] 12% | [1]; at 50.0 µM 51.3% | [2]; [7] 0% | [2]; [8] 58% | [2]; at 50.0 µM 43.8% | [3]; [7] 23% | [4]; [7] 21% | [4]; at 50.0 µM 45% | [5]; [7] 20% | [5]; at 50.0 µM 47.5% | [6]; [7] 6% | [6]; at 50.0 µM 63.4%

COC(=O)C([NH-])c1ccccc1.COC(=O)C([NH-])c1ccccc1.[Cl][Pt+2][Cl] (stereo not given)
active: [1]; [8] 81% | [3]; [8] 76% | [3]; at 50.0 µM 76.3% | [6]; at 50.0 µM 76.7%
inactive: [1]; [7] 16% | [1]; at 50.0 µM 69% | [2]; [7] 11% | [2]; [8] 37% | [2]; at 50.0 µM 46.9% | [3]; [7] 39% | [4]; [7] 0% | [4]; [8] 43% | [4]; at 50.0 µM 58% | [5]; [7] 5% | [5]; [8] 27% | [5]; at 50.0 µM 30.2% | [6]; [7] 21% | [6]; [8] 60%

COc1ccc(-c2cscc2N)cc1
active: [1]; [8] 72% | [2]; at 50.0 µM 87.2% | [4]; [8] 89% | [5]; [8] 91% | [5]; at 50.0 µM 92.2% | [6]; at 50.0 µM 89%
inactive: [1]; [7] -7% | [1]; at 50.0 µM 67.5% | [2]; [7] -15% | [2]; [8] 46% | [3]; [7] -9% | [3]; [8] 38% | [3]; at 50.0 µM 51.9% | [4]; [7] -6% | [4]; at 50.0 µM 46.1% | [5]; [7] -19% | [6]; [7] -1% | [6]; [8] 56%
